Laboratory results from PubChem BioAssay.
Activity calls are given as the source filed them. The rule behind the calls is not given here.

target: Pantothenate synthetase (Mycobacterium tuberculosis (strain ATCC 25618 / H37Rv)) (UniProt P9WIL5); test: Recombinant Mtb pantothenate synthetase (PanC) inhibitors, coupled enzyme, confirmatory (AID 375); details: coupled enzyme assay; at 10 µM, active compounds read high;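 note: 0% = full reaction with vehicle and 100% = no enzyme background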
Sequence (P9WIL5 whole entry, looked up): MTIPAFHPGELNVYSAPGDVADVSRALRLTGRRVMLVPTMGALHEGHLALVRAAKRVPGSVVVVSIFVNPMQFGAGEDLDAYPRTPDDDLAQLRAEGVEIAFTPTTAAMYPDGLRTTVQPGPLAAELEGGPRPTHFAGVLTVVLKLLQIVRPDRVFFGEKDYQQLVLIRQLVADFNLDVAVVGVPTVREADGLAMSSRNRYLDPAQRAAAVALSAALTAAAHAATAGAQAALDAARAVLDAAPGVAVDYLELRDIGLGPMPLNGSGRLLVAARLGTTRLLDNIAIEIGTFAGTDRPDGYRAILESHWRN

Row | SMILES | inhibition
1 | CCCn1c(SCC(=O)N2CCN(c3ccccc3)CC2)nc2ccccc2c1=O | 0% (inactive)
2 | COc1ccc(Cn2c(C)nc3c(c2=O)c2nc4ccccc4nc2n3Cc2ccco2)cc1 | 9% (inactive)
3 | Cc1c(NC(=O)C(C)OC(=O)COc2cccc3c2OC(C)(C)C3)c(=O)n(-c2ccccc2)n1C (stereo not given) | 5% (inactive)
4 | c1ccc(CCc2nc(-c3cccnc3)no2)cc1 | 0% (inactive)
5 | COc1cc2c(cc1OC)CN(C(=O)COc1ccc(C)c(C)c1)CC2 | 1% (inactive)
6 | CC(CCc1ccco1)NC(=O)Cn1ncc2c1-c1ccccc1OC2 (stereo not given) | 5% (inactive)
7 | CCn1c(SCC(=O)c2ccc3c(c2)OCCO3)nnc1-c1ccco1 | 11% (inactive)
8 | CCN(CC)C(=O)C1=C(C)Nc2nnnn2C1c1cccnc1 (stereo not given) | 0% (inactive)
9 | O=C(Nc1ccc2c(c1)OCO2)c1ccc(CN2CCOCC2)cc1 | 1% (inactive)
10 | Cc1ccc(C2C(C#N)=C(N)Oc3cc4c(cc32)OCO4)cc1 (stereo not given) | 8% (inactive)
11 | O=C(c1ccco1)N1CCN(c2ccc(Cl)cc2)CC1 | 5% (inactive)
12 | c1ccc(Oc2ccc(-n3cnnn3)cc2)cc1 | 3% (inactive)
13 | O=C1OCCC1Sc1ncnc2sc3c(c12)CCC3 (stereo not given) | 0% (inactive)
14 | CC(C)CC(c1nnnn1C1CCCC1)N1CCN(c2ccccc2F)CC1 (stereo not given) | 0% (inactive)
15 | Cc1cc(S(=O)(=O)N2CCN(c3ncccn3)CC2)ccc1-n1cnnn1 | 1% (inactive)
16 | C=CCn1c(-c2ccc(OC)cc2)nc2ccccc21 | 0% (inactive)
17 | Cc1ccc(-c2nnc(SC(C)C#N)n2N)cc1 (stereo not given) | 3% (inactive)
18 | CCOC(=O)C1(C)NC(c2ccc(OC)c(OC)c2)C2C(=O)N(CC)C(=O)C21 (stereo not given) | 9% (inactive)
19 | CC(C)(C)n1nnnc1CN1CCN(C2CCCC2)CC1 | 3% (inactive)
20 | COc1ccc2ccccc2c1CN1CCCC(CO)C1 (stereo not given) | 0% (inactive)

Row | SMILES | inhibition
21 | COc1cc(NC(=O)c2ccc(COCC(F)(F)F)o2)cc(OC)c1OC | 7% (inactive)
22 | Cc1ccc(OCC(O)CN2C(=O)NC(C)(C)C2=O)cc1C (stereo not given) | 2% (inactive)
23 | Cc1nc(-c2coc3cc(OCC(=O)O)ccc3c2=O)cs1 | 0% (inactive)
24 | Cc1cc2ccccc2n1CCNC(=O)c1ccc(S(=O)(=O)N2CCOCC2)cc1 | 4% (inactive)
25 | O=C(c1ccccc1)c1ccc2nc[nH]c2c1 | 0% (inactive)
26 | Cc1cccc2cc(CN(CCCO)C(=O)Nc3ccc(Cl)cc3)c(=O)[nH]c12 | 5% (inactive)
27 | CC1CCCCC1NC(=O)Cn1nnc(-c2ccc(Cl)cc2)n1 (stereo not given) | 1% (inactive)
28 | COc1cc(C(c2sc3nc(C)nn3c2O)N2CC(C)CC(C)C2)cc(OC)c1OC (stereo not given) | 0% (inactive)
29 | COc1ccc(CC(=O)Nc2ccc(-c3nnc(-c4ccc(C)cc4)o3)cc2)cc1 | 4% (inactive)
30 | CCOC(=O)N1CCC(N(C(=O)Nc2cccc(OC)c2)C(C)CC)CC1 (stereo not given) | 0% (inactive)
31 | Cc1cc2c(nn1)CCC/C2=N\O | 2% (inactive)
32 | c1ccc2c(c1)CNc1ccccc1C2 | 0% (inactive)
33 | CC(NC(=O)c1ccc2c(c1)OCO2)C(c1cccs1)N1CCOCC1 (stereo not given) | 9% (inactive)
34 | CCOC(=O)c1ccc(Oc2nc(NC)nc(OC)n2)cc1 | 0% (inactive)
35 | COc1ccccc1C(=O)Nc1ccc(S(=O)(=O)N2CCOCC2)cc1 | 6% (inactive)
36 | COCCCNC(=O)CC1Oc2ccccc2NC1=O (stereo not given) | 0% (inactive)
37 | Cc1nnc(SCC(=O)NCCN2C(=O)CSC2=O)s1 | 7% (inactive)
38 | COc1cc(OC)cc(-n2nnnc2SCC(=O)N2CCCC2)c1 | 0% (inactive)
39 | CCCn1nc(CC(=O)O)c2ccccc2c1=O | 0% (inactive)
40 | CCOC(=O)c1cccc(NC(=O)CCn2nnc3ccccc32)c1 | 0% (inactive)
